In the supplement of paper PMC10849652:
Of roughly 8,800 targets only a part is listed; those with a hit were picked by preference. About 0.5% of all pairs of compound and target were hits.

Tests used:
Assay in all cases: log2 fold change, soluble protein after heating vs DMSO (PISA); higher = thermal stabilisation; K562 lysate, 10 uM; active = over 0.2 and 3.5 SD of the protein, either way, in both replicates (recomputed)
[1] = compound: CCCS(=O)(=O)Nc1ccc(F)c(C(=O)c2c[nH]c3ncc(-c4ccc(Cl)cc4)cc23)c1F [vemurafenib]
Summary of the method: (§1)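 K562 pellets were dounce-homogenised in PBS pH 7.4 containing 1 mM MgCl2, and the crude extract, at 1 mg/mL protein, was exposed to 10 μM compound for 30 min. Aliquots were heated for 3 min across 48°C-58°C, pooled, brought to 0.5% NP-40 at 4°C and spun at 21,000xg for 90 min, with the supernatant taken as soluble protein. TMTpro 16plex LC-MS/MS with equalised channel sums quantified that protein. Values are log-two fold changes in thermal stability relative to solvent controls, taken from duplicates.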

[2] = compound: CCCS(=O)(=O)Nc1ccc(F)c(C(=O)c2c[nH]c3ncc(Cl)cc23)c1F
Summary of the method: as §1

[3] = compound: CCN(CCCOc1ccc2c(Nc3cc(CC(=O)Nc4cccc(F)c4)[nH]n3)ncnc2c1)CCOP(=O)(O)O [barasertib]
Summary of the method: as §1

[4] = compound: CC[C@@H]1C(=O)N(C)c2cnc(Nc3ccc(C(=O)NC4CCN(C)CC4)cc3OC)nc2N1C1CCCC1
Summary of the method: as §1

[5] = compound: CC[C@@H]1C(=O)N(C)c2cnc(Nc3ccc(C(=O)N[C@H]4CC[C@H](N5CCN(CC6CC6)CC5)CC4)cc3OC)nc2N1C(C)C [volasertib]
Summary of the method: as §1

[6] = compound: CCn1c(C(=O)N(C2CC2)C2CC2)cc2c3c(ncn3C)c(Nc3cc(C)n(C)n3)nc21
Summary of the method: as §1

[7] = compound: CCn1cc(-c2ccnc3[nH]c(-c4cccc(CN(C)C)c4)cc23)c(-c2ccc(NC(=O)N(C)C)cc2)n1
Summary of the method: as §1

[8] = compound: CN1CCC(CNc2ccc3ncc(-c4cccc(OC(F)(F)F)c4)n3n2)CC1
Summary of the method: as §1

[9] = compound: CN1CCN(CCOc2cc(OC3CCOCC3)c3c(Nc4c(Cl)ccc5c4OCO5)ncnc3c2)CC1 [saracatinib]
Summary of the method: as §1

[10] = compound: CN1CCN(c2nc(C3=C(c4c[nH]c5ccccc45)C(=O)NC3=O)c3ccccc3n2)CC1 [sotrastaurin]
Summary of the method: as §1

[11] = compound: CN1CC[C@H](c2c(O)cc(O)c3c(=O)cc(-c4ccccc4Cl)oc23)[C@H](O)C1 [alvocidib]
Summary of the method: as §1

[12] = compound: CN1CCc2c(c3ccccc3n2Cc2ccc(C(=O)NO)cc2)C1 [Tubastatin A]
Summary of the method: as §1

[13] = compound: CNC(=O)C1=CC=CC=C1NC2=NC(=NC=C2Cl)NC3=C(C=C(C=C3)N4CCOCC4)OC
Summary of the method: as §1

[14] = compound: CNC(=O)c1ccc(Nc2ncc(C(F)(F)F)c(NCc3nccnc3N(C)S(C)(=O)=O)n2)cc1 [defactinib]
Summary of the method: as §1

[15] = compound: CNc1nc(-c2ccc3c(N)n[nH]c3c2)cc(N2C[C@@H](C(=O)NC3CCCCC3)CC[C@H]2C)n1
Summary of the method: as §1

[16] = compound: COC(=O)N[C@@H](C)CNc1nccc(-c2cn(C(C)C)nc2-c2cc(Cl)cc(NS(C)(=O)=O)c2F)n1 [encorafenib]
Summary of the method: as §1

[17] = compound: COC(=O)[C@H](CCSC)NC(=O)C1=C(C=C(C=C1)NC[C@H](CS)N)C2=CC=CC=C2
Summary of the method: as §1

[18] = compound: COc1cc(Nc2ncc3c(n2)-c2ccc(Cl)cc2C(c2c(F)cccc2OC)=NC3)ccc1C(=O)O [alisertib]
Summary of the method: as §1

[19] = compound: COc1cc2nc(-c3cc(F)ccc3O)nc(N[C@@H]3CNC[C@H]3C(C)(C)O)c2cc1OC
Summary of the method: as §1

[20] = compound: COc1cc2ncnc(Nc3ccc(F)c(Cl)c3)c2cc1OCCCN1CCOCC1 [gefitinib]
Summary of the method: as §1

Measured: log2 fold change

NDC1 (UniProt Q9BTX1)
Chain of UniProt Q9BTX1 (Q9BTX1 whole entry, looked up): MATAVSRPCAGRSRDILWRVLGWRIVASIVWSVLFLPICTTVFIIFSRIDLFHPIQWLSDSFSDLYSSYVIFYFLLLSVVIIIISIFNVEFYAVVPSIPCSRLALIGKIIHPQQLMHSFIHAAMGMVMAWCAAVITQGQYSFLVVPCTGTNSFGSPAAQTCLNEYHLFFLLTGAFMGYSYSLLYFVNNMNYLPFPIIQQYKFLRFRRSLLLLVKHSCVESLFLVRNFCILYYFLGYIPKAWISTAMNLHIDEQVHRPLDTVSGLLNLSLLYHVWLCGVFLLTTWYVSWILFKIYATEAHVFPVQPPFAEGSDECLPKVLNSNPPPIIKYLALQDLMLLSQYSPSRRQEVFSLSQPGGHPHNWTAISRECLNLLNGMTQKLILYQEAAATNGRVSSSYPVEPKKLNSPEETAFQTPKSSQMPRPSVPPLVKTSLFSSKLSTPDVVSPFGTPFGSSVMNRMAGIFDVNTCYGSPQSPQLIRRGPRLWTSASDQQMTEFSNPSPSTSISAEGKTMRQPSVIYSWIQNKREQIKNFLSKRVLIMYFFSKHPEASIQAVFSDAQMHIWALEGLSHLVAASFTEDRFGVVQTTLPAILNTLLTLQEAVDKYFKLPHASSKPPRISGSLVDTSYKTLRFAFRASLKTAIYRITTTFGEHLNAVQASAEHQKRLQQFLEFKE
active: [17] -0.297
inactive: [1] 0.053 | [2] -0.051 | [3] 0.075 | [4] 0.081 | [5] 0.016 | [6] -0.02 | [7] -0.3 | [8] 0.155 | [9] 0.032 | [10] 0.011 | [11] -0.131 | [12] -0.046 | [13] -0.001 | [14] -0.058 | [15] -0.044 | [16] 0.03 | [18] 0.011 | [19] 0.047 | [20] -0.031

PARG (UniProt Q86W56)
Chain of UniProt Q86W56 (Q86W56 whole entry, looked up): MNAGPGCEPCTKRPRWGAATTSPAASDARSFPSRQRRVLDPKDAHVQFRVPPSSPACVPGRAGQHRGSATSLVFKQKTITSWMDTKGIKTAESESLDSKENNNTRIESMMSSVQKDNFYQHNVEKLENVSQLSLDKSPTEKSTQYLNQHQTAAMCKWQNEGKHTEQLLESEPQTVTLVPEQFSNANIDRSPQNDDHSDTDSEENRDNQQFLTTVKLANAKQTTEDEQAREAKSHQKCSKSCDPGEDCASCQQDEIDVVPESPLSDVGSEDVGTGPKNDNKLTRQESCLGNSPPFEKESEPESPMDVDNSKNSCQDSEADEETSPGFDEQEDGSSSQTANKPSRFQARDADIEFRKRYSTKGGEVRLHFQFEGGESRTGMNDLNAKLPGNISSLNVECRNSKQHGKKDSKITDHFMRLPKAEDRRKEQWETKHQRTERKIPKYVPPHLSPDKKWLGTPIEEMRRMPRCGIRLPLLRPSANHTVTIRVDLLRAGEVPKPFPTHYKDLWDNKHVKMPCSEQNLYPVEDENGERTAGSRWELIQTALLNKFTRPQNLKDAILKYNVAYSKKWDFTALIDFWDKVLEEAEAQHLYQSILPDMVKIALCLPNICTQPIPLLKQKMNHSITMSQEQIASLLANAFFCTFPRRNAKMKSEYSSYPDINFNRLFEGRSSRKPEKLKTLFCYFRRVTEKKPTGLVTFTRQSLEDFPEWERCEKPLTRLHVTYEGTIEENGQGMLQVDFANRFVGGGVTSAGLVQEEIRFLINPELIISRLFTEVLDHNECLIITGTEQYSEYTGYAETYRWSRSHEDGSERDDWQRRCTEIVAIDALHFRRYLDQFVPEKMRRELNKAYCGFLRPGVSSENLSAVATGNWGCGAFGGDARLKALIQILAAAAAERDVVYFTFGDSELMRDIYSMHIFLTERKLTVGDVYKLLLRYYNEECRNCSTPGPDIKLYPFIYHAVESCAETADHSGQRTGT
inactive: [1] 0.028 | [2] 0.033 | [3] 0.008 | [4] -0.027 | [5] -0.018 | [6] -0.015 | [7] 0.065 | [8] -0.032 | [9] 0.006 | [10] 0.02 | [11] 0.03 | [12] -0.055 | [13] 0.029 | [14] 0.041 | [15] -0.016 | [16] 0.027 | [17] 0.042 | [18] 0 | [19] 0.01 | [20] 0.046

PAXBP1 (UniProt Q9Y5B6)
inactive: [1] 0.072 | [2] 0.006 | [3] 0.07 | [4] -0.008 | [5] -0.058 | [6] 0.042 | [7] 0.043 | [8] 0.004 | [9] 0.02 | [10] 0.025 | [11] -0.043 | [12] -0.069 | [13] 0.015 | [14] 0.005 | [15] -0.004 | [16] 0.018 | [18] 0.013 | [19] -0.003 | [20] -0.038
active: [17] 0.29

NOC2L (UniProt Q9Y3T9)
active: [15] 0.257
inactive: [1] 0.04 | [2] 0.021 | [3] 0.028 | [4] -0.029 | [5] -0.035 | [6] 0.006 | [7] -0.079 | [8] -0.016 | [9] -0.078 | [10] 0.05 | [11] -0.009 | [12] -0.066 | [13] 0.043 | [14] 0.121 | [16] 0.048 | [17] -0.02 | [18] 0.01 | [19] 0.06 | [20] -0.03

NARS2 (UniProt Q96I59)
Chain of UniProt Q96I59 (Q96I59 whole entry, looked up): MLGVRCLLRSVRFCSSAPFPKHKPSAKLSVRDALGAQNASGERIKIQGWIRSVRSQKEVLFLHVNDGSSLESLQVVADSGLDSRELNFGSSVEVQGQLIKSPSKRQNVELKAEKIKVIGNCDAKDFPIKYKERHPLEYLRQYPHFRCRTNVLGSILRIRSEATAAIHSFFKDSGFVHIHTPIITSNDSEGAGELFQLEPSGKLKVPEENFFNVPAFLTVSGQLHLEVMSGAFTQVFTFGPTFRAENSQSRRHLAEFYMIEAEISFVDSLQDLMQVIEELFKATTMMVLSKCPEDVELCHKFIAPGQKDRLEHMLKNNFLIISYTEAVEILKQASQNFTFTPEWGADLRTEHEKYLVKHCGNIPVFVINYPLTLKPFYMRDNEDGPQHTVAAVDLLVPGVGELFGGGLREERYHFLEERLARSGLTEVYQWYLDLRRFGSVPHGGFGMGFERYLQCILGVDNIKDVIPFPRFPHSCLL
inactive: [1] 0.022 | [2] 0.028 | [3] 0 | [4] -0.025 | [5] -0.067 | [6] 0.041 | [7] -0.091 | [8] 0.027 | [9] 0.001 | [10] -0.024 | [11] 0.013 | [12] -0.157 | [13] -0.046 | [14] 0.014 | [15] -0.04 | [16] -0.01 | [17] 0.039 | [18] -0.006 | [19] -0.01 | [20] -0.016

MRPL53 (UniProt Q96EL3)
inactive: [1] -0.006 | [2] -0.01 | [3] 0.032 | [4] 0.069 | [5] 0.057 | [6] -0.017 | [7] 0.013 | [8] -0.019 | [9] -0.003 | [10] -0.021 | [11] 0.005 | [12] -0.048 | [13] -0.02 | [14] 0.051 | [15] -0.048 | [16] -0.036 | [18] 0.049 | [19] 0 | [20] -0.048
active: [17] -0.226

NUDT4 isoform 2 (UniProt Q9NZJ9)
inactive: [1] 0.009 | [2] 0.021 | [3] -0.05 | [4] 0.013 | [5] 0.005 | [6] -0.018 | [7] -0.068 | [8] 0.058 | [9] 0.076 | [10] 0 | [11] -0.001 | [12] -0.101 | [13] 0.01 | [14] -0.07 | [15] 0.073 | [16] 0.025 | [17] -0.129 | [18] 0.012 | [19] 0.003 | [20] -0.023

NOB1 (UniProt Q9ULX3)
Chain of UniProt Q9ULX3 (Q9ULX3 whole entry, looked up): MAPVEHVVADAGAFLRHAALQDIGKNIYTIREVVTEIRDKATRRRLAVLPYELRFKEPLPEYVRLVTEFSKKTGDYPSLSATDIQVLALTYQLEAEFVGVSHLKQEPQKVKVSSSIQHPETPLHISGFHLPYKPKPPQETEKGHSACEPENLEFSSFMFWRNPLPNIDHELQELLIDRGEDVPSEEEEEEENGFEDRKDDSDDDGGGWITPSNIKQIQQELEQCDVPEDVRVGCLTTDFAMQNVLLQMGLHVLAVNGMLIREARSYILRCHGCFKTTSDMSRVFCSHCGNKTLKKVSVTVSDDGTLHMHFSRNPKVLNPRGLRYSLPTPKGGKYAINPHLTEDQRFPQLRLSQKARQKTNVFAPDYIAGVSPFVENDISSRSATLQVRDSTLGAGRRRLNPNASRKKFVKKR
active: [7] 0.274
inactive: [1] -0.002 | [2] 0.032 | [3] -0.053 | [4] -0.045 | [5] -0.02 | [6] -0.003 | [8] -0.102 | [9] 0.018 | [10] -0.009 | [11] 0.077 | [12] -0.129 | [13] -0.005 | [14] 0 | [15] -0.011 | [16] 0.036 | [17] 0.037 | [18] 0.047 | [19] -0.031 | [20] -0.022

NAA30 (UniProt Q147X3)
Chain of UniProt Q147X3 (Q147X3 whole entry, looked up): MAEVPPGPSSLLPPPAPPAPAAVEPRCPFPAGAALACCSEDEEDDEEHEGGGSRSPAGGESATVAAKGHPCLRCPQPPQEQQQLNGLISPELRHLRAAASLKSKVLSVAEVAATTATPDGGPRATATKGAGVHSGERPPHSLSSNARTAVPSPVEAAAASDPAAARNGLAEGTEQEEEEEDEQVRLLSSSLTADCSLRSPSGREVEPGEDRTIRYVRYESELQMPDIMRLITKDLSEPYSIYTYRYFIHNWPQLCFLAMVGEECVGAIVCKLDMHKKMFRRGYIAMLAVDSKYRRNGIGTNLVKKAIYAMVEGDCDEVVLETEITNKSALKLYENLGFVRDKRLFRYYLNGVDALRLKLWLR
inactive: [1] 0.001 | [2] 0.009 | [3] 0.037 | [4] 0.043 | [5] 0.012 | [6] -0.058 | [7] -0.022 | [8] 0.043 | [9] -0.003 | [10] 0.045 | [11] -0.03 | [12] 0.051 | [13] -0.023 | [14] 0.002 | [15] 0.023 | [16] -0.032 | [17] 0.008 | [18] 0.039 | [19] -0.066 | [20] 0.015

NTMT1 (UniProt Q9BV86)
Chain of UniProt Q9BV86 (Q9BV86 whole entry, looked up): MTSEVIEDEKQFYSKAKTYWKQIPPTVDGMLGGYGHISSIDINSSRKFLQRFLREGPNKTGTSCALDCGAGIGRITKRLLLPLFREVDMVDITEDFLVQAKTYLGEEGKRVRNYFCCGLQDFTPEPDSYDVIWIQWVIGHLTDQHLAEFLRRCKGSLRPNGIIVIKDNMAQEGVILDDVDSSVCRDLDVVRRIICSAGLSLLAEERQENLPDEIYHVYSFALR
inactive: [1] 0.023 | [2] 0.026 | [3] 0.026 | [4] -0.029 | [5] -0.024 | [6] 0.015 | [7] 0.055 | [8] -0.101 | [9] 0.008 | [10] 0.056 | [11] 0.047 | [12] -0.175 | [13] 0.018 | [14] 0.065 | [15] 0.023 | [16] -0.006 | [17] 0.166 | [18] -0.007 | [19] -0.016 | [20] 0.057

MYO1C (UniProt O00159)
inactive: [1] -0.016 | [2] 0.039 | [3] -0.012 | [4] -0.042 | [5] -0.046 | [6] 0.101 | [7] -0.025 | [8] -0.018 | [9] -0.019 | [10] 0.028 | [11] 0.029 | [12] -0.114 | [13] -0.057 | [14] 0.052 | [15] -0.045 | [16] 0.076 | [17] 0.049 | [18] 0.008 | [19] 0.01 | [20] -0.02

NR3C1 isoform 3 (UniProt P04150)
inactive: [1] -0.138 | [2] 0.027 | [3] -0.385 | [4] -0.086 | [5] -0.046 | [6] 0.001 | [7] 0.07 | [8] -0.081 | [9] 0.072 | [10] -0.016 | [11] -0.004 | [12] -0.088 | [13] 0.048 | [14] 0.021 | [15] -0.093 | [16] 0.05 | [17] 0.029 | [18] 0.045 | [19] -0.001 | [20] 0.013

NUCB2 (UniProt P80303)
Chain of UniProt P80303 (P80303 whole entry, looked up): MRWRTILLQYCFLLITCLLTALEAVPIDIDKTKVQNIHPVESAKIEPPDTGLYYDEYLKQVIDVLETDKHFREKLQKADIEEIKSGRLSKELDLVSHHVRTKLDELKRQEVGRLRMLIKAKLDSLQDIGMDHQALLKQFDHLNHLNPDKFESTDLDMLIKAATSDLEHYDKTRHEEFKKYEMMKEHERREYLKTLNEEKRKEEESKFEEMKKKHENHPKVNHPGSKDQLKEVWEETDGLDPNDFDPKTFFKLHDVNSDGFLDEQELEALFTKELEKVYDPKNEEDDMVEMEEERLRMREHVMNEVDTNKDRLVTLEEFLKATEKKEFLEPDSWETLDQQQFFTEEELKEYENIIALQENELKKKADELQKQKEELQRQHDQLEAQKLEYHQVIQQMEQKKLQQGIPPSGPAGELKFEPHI
inactive: [1] 0.01 | [2] -0.009 | [3] -0.004 | [4] 0.052 | [5] 0.022 | [6] -0.008 | [8] -0.084 | [9] 0.015 | [10] -0.026 | [11] 0.061 | [12] 0.036 | [13] 0.007 | [14] -0.039 | [15] 0.005 | [16] 0.001 | [17] -0.027 | [18] 0.003 | [19] 0.014 | [20] 0.004
active: [7] 0.338

OSBP (UniProt P22059)
Chain of UniProt P22059 (P22059 whole entry, looked up): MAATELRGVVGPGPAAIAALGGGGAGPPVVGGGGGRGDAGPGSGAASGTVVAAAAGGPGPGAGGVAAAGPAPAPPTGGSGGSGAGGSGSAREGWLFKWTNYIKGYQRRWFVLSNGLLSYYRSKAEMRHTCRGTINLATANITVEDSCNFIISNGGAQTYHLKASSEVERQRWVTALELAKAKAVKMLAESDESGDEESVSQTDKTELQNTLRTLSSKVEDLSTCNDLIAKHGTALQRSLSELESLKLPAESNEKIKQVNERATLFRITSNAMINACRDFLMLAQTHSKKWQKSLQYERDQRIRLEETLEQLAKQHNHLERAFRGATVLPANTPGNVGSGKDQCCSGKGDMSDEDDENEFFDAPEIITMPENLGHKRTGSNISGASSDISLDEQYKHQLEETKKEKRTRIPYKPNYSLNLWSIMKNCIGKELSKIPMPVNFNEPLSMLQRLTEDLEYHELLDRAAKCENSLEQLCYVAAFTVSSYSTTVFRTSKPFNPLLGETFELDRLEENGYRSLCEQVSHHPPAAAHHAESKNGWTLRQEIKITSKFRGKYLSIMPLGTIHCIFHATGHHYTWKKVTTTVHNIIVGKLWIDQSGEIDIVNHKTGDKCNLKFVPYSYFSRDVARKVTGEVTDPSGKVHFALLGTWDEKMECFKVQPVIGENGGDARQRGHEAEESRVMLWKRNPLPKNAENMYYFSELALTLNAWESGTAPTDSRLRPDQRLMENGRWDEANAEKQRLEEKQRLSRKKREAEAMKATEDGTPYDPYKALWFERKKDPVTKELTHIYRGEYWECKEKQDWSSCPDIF
inactive: [1] -0.052 | [2] -0.007 | [3] -0.004 | [4] -0.076 | [5] -0.091 | [6] 0.041 | [7] -0.045 | [8] -0.032 | [9] 0.011 | [10] 0.026 | [11] 0 | [12] 0.06 | [13] -0.193 | [14] -0.009 | [15] -0.155 | [16] 0.017 | [17] 0.001 | [18] 0.026 | [19] 0.042 | [20] -0.045

NMT1 (UniProt P30419)
Chain of UniProt P30419 (P30419 whole entry, looked up): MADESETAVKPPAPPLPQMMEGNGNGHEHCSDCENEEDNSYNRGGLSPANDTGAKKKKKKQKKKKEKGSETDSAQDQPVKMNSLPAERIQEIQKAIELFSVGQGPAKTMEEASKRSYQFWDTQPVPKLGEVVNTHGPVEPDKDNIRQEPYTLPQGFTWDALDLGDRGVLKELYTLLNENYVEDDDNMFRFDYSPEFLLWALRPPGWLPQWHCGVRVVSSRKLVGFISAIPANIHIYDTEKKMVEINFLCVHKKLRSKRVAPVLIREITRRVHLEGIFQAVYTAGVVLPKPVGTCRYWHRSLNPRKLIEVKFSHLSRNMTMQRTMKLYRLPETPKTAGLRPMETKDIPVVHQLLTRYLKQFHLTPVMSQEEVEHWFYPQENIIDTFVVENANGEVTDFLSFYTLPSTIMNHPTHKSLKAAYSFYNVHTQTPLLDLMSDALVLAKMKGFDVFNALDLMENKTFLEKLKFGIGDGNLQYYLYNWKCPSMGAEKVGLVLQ
inactive: [1] 0.024 | [2] 0.016 | [3] -0.025 | [4] 0.014 | [5] -0.002 | [6] 0.01 | [7] -0.04 | [8] 0.001 | [9] 0.003 | [10] 0.025 | [11] 0.021 | [12] 0.001 | [13] 0.001 | [14] 0.031 | [15] 0.011 | [16] -0.001 | [17] 0.087 | [18] -0.005 | [19] 0.007 | [20] -0.006

NCAPG2 (UniProt Q86XI2)
inactive: [1] 0.015 | [2] 0.044 | [3] 0.016 | [4] -0.055 | [5] -0.006 | [6] 0.025 | [7] -0.139 | [8] 0.074 | [9] 0.027 | [10] 0.027 | [11] -0.014 | [12] -0.217 | [13] -0.008 | [14] 0.023 | [15] 0.04 | [16] 0.002 | [17] -0.018 | [18] 0.004 | [19] -0.01 | [20] 0.038
